Results published in the supplement of paper PMC6555819.

Tests used:
Assay in all cases: PBM binding z-score (relative to random genomic background probes); higher = stronger binding; sequences stand for … in GC…GCGATTGACAGCGTAGAATGAAGG
[1] = test system: PPARg:RXRa IVT, anti-PPARg (NR concentration 270 nM, RXRa partner concentration 90 nM)
Method in brief: (§1)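 Probes were double-stranded and carried 34-nt variable regions with direct-repeat seeds, single-nucleotide variants, half-site ablations and random human genomic background sequences, printed on custom Agilent 4×180K protein-binding microarrays. Arrays were incubated 1 h with ligand-free nuclear receptor dimers in PBS pH 7.4, 2% milk, 0.02% Triton X-100, 1 mM DTT, 0.2 mg/mL BSA and 0.4 mg/ml salmon testes DNA. Antibodies against each partner (one per run) detected binding, and scanned fluorescence was regression-normalized. Binding z-scores use the random background probes as reference.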

[2] = test system: PPARg DBDmut:RXRa IVT, anti-PPARg (DBD mutation: PPARg1 K132A/R137A, NR concentration 270 nM, RXRa partner concentration 90 nM)
Method in brief: as §1

[3] = test system: PPARg DBDmut IVT, anti-PPARg (DBD mutation: PPARg1 K132A/R137A, NR concentration 270 nM)
Method in brief: as §1

[4] = test system: PPARg homodimer (NR concentration 180 nM)
Method in brief: as §1

[5] = test system: PXR:RXRa (NR concentration 270 nM, RXRa partner concentration 90 nM)
Method in brief: as §1

[6] = test system: PXR homodimer (NR concentration 270 nM)
Method in brief: as §1

[7] = test system: RARa:RXR (NR concentration 270 nM, RXRa partner concentration 90 nM)
Method in brief: as §1

[8] = test system: RARa homodimer (NR concentration 270 nM)
Method in brief: as §1

[9] = test system: RARb:RXRa (NR concentration 270 nM, RXRa partner concentration 90 nM)
Method in brief: as §1

[10] = test system: RARb homodimer (NR concentration 270 nM)
Method in brief: as §1

| Sequence | PBM binding z-score [1] | PBM binding z-score [2] | PBM binding z-score [3] | PBM binding z-score [4] | PBM binding z-score [5] | PBM binding z-score [6] | PBM binding z-score [7] | PBM binding z-score [8] | PBM binding z-score [9] | PBM binding z-score [10] |
| --- | --- | --- | --- | --- | --- | --- | --- | --- | --- | --- |
| CGTTCAAGGTCAAAGGTCAGTGAAGAGATGACGG | 6.57 | 2.57 | 1.79 | 6.36 | 7.19 | 3.57 | 8.99 | 5.48 | 5.89 | 5.42 |
| ATCGAAAGGTCCACGAGGTGAGTATACACCGTTT | 0.791 | 0.466 | 0.248 | 0.167 | 0.264 | -0.268 | 0.714 | 0.24 | 1.66 | 1.2 |
| ATATGTAGGTTAGCTGGGGTCATTCACACTAGGC | 6.11 | 2.75 | 2.29 | 3.1 | 6.36 | 4.2 | 5.41 | 1.89 | 2.85 | 3.87 |
| TCTTGTAGATCGATAGAGGTTAAGAAAGTGCGCT | 0.198 | 0.295 | 0.641 | 0.199 | 2.67 | 0.241 | 1.23 | 0.262 | 0.661 | 0.946 |
| AGTCAAAGTTCAGGACGACGTAACGTAAAGCACG | 1.54 | 0.437 | -0.388 | 1.53 | 2.18 | 0.785 | 1.86 | 0.264 | 3.92 | 2.77 |
| GCTGCTAGGTCAACTGATGGTCACCTAAAGCTCG | 4.59 | -0.0462 | -0.599 | 1.66 | 2.06 | -0.358 | 3.26 | 0.182 | 4.24 | 3.93 |
| TAGCCTAGGTCGTTCAGGGGCCAGTATAGAAAGC | 0.847 | -0.279 | -0.473 | 0.19 | 0.589 | -0.665 | 1.18 | -0.836 | 1.63 | 1.63 |
| TCTCGGAGGACACTAAAGGTCAGAGCTCGACATC | 1.59 | -0.114 | -0.191 | 2.43 | 3.8 | 0.66 | 4.14 | 0.456 | 3.84 | 4.7 |
| TAGCCTAGGTCATGCGGGACAGTATAGTGTCGGC | 3.2 | 0.574 | 0.484 | 1.45 | 1.82 | -0.102 | 2.58 | -0.0247 | 3.72 | 2.99 |
| GTTACAGGGTCAAGGCCAGAGTACGCGTATTGAT | 4.35 | 0.698 | 0.735 | 2.94 | 3.92 | 0.672 | 4.89 | 0.693 | 4.52 | 4.1 |
| AACGAAAGGTCGAAGGTGAGTATACCCACCCGAA | 2.16 | 0.625 | -0.0943 | 0.991 | 3 | -0.293 | 4.48 | 0.698 | 3.79 | 2.48 |
| TCTAGTTGGTCACGGAGGTCCCACACGACGGGTA | 2.31 | 0.993 | 1.03 | 0.373 | 0.138 | -0.319 | 0.243 | 0.299 | 1.57 | 1.32 |
| TAGCCTAGGTCATTCAGGGGCCACTATAGAAAGC | 3.19 | 0.203 | -0.136 | 2.11 | 3.08 | -0.109 | 4.13 | 0.262 | 4.11 | 3.28 |
| CGTCCAAGGACAATGCTAGGTCAGTGAAAGCATT | 0.25 | -1.55 | -0.865 | 0.328 | 0.242 | 0.0712 | 0.502 | -0.127 | 2.03 | 2.48 |
| TCTTGTAGATCAACAGGAGGTTAATAAAGATCGA | 0.851 | 0.688 | 0.752 | 0.0813 | 0.776 | -0.162 | 1.23 | 0.176 | 0.533 | 0.497 |
| CCTTACGGGTCACGAGGTTGTAGCACGACGAGCG | 4.99 | 1.56 | -0.374 | 3.19 | 3.92 | -0.0862 | 5.55 | 0.412 | 4.42 | 3.53 |
| TTACCAAGGTGAACGGTCGTTGATGCACGCCTTG | 3.55 | 1.13 | 0.904 | 0.997 | -0.0425 | -0.818 | 0.693 | -0.752 | 2.03 | 1.31 |
| TGTATGAGGTTAAAGATCAGGGAACGTGGCGTCG | 1.99 | 0.959 | 0.628 | 1.78 | 2.38 | 0.249 | 3.55 | 1.35 | 2.49 | 1.35 |
| CAAACTAGGTCAAGGTCTAAGTCGGTTTGTGCCA | 8.57 | 4.39 | 3.12 | 2 | 1.67 | 0.201 | 2.3 | 0.357 | 4.24 | 3.49 |
| AGTCAAAGTTCAGGACGAGGTAACGTTAAGCACG | 1.92 | 0.603 | 0.235 | 2.35 | 3.11 | 1.65 | 2.78 | 0.838 | 4.3 | 3.3 |
| AGAATGAGATTACCAAAGATCAGGGAAACGCTTG | -0.595 | 0.561 | 0.0997 | -0.0322 | -0.245 | -0.0511 | -0.182 | -0.0131 | -0.301 | -0.938 |
| CATACAGGGTCGGCTAGGCCAGAGTAGGGACGGC | 0.00635 | -0.399 | -0.0958 | -0.0997 | -0.0911 | -0.146 | 0.408 | -0.15 | 1.13 | 0.799 |
| TCTAGTTGGTCACGGAGGACACACACGACGGGTA | 2.32 | 1.35 | 1.02 | 0.981 | 0.558 | 0.193 | 0.682 | 0.611 | 2.19 | 2.13 |
| ATATGTAGGATAGCTGGGGTCATTCAGACTAGGC | 2.82 | 0.891 | 1.52 | 5.47 | 5.76 | 2.24 | 5.49 | 1.21 | 2.54 | 3.16 |
